# According to PubChem BioAssay AID652142 (Molecular Libraries Program, Specialized Chemistry Center, …, 2013):
# Among all 2,400 compounds or so, fewer than 10 were called active. Only a sample is shown. A number with no mark means an inactive call. The rule behind the calls is not given here.
# Biological target: Rac GTPase-activating protein 1 (Homo sapiens) (UniProt Q9H0H5)
# Assay: MgcRacGAP inhibitors via phosphate release, confirmation, orthogonal assay, biochemical, inorganic phosphate detection, Rac1 (AID 652142)
# Details: MgcRacGAP/Rac1F28L GTP hydrolysis, Biomol green phosphate; active compounds read high; concentration not given here
# Chain of Rac GTPase-activating protein 1 (Homo sapiens) (Q9H0H5 whole entry, looked up): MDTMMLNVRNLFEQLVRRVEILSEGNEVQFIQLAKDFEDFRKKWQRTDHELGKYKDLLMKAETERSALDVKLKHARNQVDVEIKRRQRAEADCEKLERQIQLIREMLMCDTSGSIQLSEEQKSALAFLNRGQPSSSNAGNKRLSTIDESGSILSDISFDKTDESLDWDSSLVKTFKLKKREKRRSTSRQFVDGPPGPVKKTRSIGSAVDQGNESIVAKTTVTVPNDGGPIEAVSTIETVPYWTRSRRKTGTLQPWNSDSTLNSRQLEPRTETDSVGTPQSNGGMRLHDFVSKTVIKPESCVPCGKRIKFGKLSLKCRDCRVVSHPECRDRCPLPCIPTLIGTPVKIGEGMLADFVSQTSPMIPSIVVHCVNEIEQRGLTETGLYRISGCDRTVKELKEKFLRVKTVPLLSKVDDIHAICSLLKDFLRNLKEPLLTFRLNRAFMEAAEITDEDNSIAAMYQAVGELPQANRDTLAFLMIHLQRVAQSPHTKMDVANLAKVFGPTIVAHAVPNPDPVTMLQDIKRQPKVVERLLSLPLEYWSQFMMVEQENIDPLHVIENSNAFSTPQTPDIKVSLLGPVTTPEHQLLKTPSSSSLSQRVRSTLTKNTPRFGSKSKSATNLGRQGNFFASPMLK
row,SMILES,inhibition
1,CN(C)CCCN1c2ccc(O)cc2Sc2ccc(Cl)cc21,30.1%
2,COc1cc(/C=N/NC(=O)c2cccc(NC(=O)c3ccccc3C)c2)ccc1O,19.3%
3,C/C(=N\NC(=O)c1ccc(O)cc1)c1ccc2c(c1)Nc1ccccc1S2,28.2%
4,CCOc1cc(CNc2ccc(N3CCCCC3)cc2)cc(Br)c1OCC(=O)NC(C)(C)C,35.1%
5,Cc1cc(NS(=O)(=O)c2ccc(Nc3nc(-c4ccc(O)cc4)cs3)cc2)no1,23.8%
6,COC(=O)c1ccc(NC(=S)Nc2ccc(O)cc2)cc1,34.6%
7,C[C@H]1CCC/C=C/[C@@H]2C[C@H](O)C[C@H]2[C@H](O)[C@H](S(=O)c2ccc(O)cc2)CC(=O)O1 (stereo not given in full),47.3%
8,Cc1[nH]nc(-c2ccc(O)c(C)c2O)c1-c1cnn(-c2ccccc2)c1,36.4%
9,Cn1c(=O)c2c([nH]c(=S)n2CCCc2ccccc2)n(C)c1=O,26.4%
10,Oc1ccc(N=Nc2ccccc2)cc1,8.73%
11,O=C1C=C(Nc2ccc(O)cc2)C(=O)c2ccccc21,25.1%
12,COc1cc(/C=N/Nc2nn3cnnc3c3ccccc23)ccc1O,26.4%
13,C/C(CC(=O)Nc1ccc(N(C)C)cc1)=N\NC(=O)c1ccc([N+](=O)[O-])cc1Cl,26.5%
14,COc1cc(/C=N/n2c(C3CCCCC3)n[nH]c2=S)ccc1O,27.2%
15,Cc1ccc(NC(=O)CN2CCN(C)CC2)cc1Br,26.9%
16,CCCCn1c(SCC(=O)c2ccc(O)c(O)c2)nc2ccsc2c1=O,27.5%
17,CCOC(=O)c1[nH]c2ccc(F)cc2c1NC(=O)c1ccccc1C(=O)O,22.6%
18,Cc1ccc(/C=N/Nc2ccc(Cl)c(C(=O)O)c2)s1,6.67%
19,O=C(c1cccnc1)N1CCN(Cc2cccc(Br)c2)CC1,26.8%
20,COc1ccc(N=C2NC(=O)/C(=C/c3ccc(O)c(OC)c3)S2)cc1,19.7%

row,SMILES,inhibition
1,Oc1ccc(-c2csc(-c3cccnc3)n2)c(O)c1,14.8%
2,Cc1nc(N)sc1-c1ccccc1,20.1%
3,COc1ccc(NC(=O)c2cc3ccc(O)cc3o/c2=N\O)cc1,17.5%
4,COc1cc(/C=N/NC(=S)Nc2cccc(S(=O)(=O)N(C)C)c2)ccc1O,20.1%
5,O=C(Nc1n[nH]c(=S)s1)c1ccco1,29.1%
6,CCc1nc(Nc2ccc(O)cc2)c2oc3ccccc3c2n1,27.8%
7,CCCCCC(=O)Nc1cc(S(=O)(=O)O)cc2cc(S(=O)(=O)O)cc(O)c12,64.8%
8,CCOc1ccc(/C=N/NC(=O)NC23CC4CC(CC(C4)C2)C3)cc1O,17.5%
9,CCn1c(C)nc2cc(C(=O)N/N=C/c3ccc(O)cc3)ccc21,22.6%
10,COc1ccc(Oc2c(-c3ccc(O)cc3O)n[nH]c2C)cc1,9.67%
11,C=C(CN(C)C)C(=O)c1cc(OC)c(OC)cc1OC,6.42%
12,CCn1c(=O)c(C(=O)CN(C)Cc2cccc(OC)c2OC)c(N)n(Cc2ccccc2)c1=O,35.9%
13,CCOc1ccc2c(ccc(/C=C/c3cc(C)c4cccnc4c3O)[n+]2C)c1,66.1%
14,CN(C)c1ccc(NC(=O)c2sc(SCC(=O)Nc3nccs3)nc2N)cc1,29.2%
15,Cc1ccc(NCCN(C)C)c2c(=O)c3cc(O)ccc3sc12,31.1%
16,C(=N\Nc1nc2ccccc2[nH]1)/c1c[nH]c2ccccc12,4.59%
17,COc1cc2c(cc1NC(=S)Nc1cccc3ccccc13)oc1ccccc12,21.3%
18,NS(=O)(=O)c1ccc(Nc2nc(-c3ccc(O)cc3O)cs2)cc1,24.5%
19,Cc1cc(=O)[nH]c2c(N=Nc3ccc(O)cc3)c(N)nn12,34.3%
20,CSCCOC(=O)C1=C(C)Nc2ccc(C)cc2S1,29.3%

row,SMILES,inhibition
1,OCC1CCCN(C(=S)Nc2ccc(Nc3ccccc3)cc2)C1 (stereo not given),34.4%
2,COc1cc2c(cc1NC(=S)Nc1cccc(C(F)(F)F)c1)oc1ccccc12,8.84%
3,COc1cc(/C=N/n2c(-c3cc(C)[nH]n3)n[nH]c2=S)cc(OC)c1OC,1.28%
4,CCN(CC)c1ccc(C(=C2C=CC(=[N+](CC)CC)C=C2)c2ccc(N(CC)CC)cc2)cc1,90%
5,COc1cc(C=NNC(=O)c2ccccc2-n2cccc2)ccc1O,22%
6,COc1cc2c(cc1OC)C1(CCCC1)C(N)=C2C#N,18.7%
7,CC1CC(=O)N(c2ccc(NCCc3ccc(O)cc3)c([N+](=O)[O-])c2)C1=O (stereo not given),29.1%
8,CCN1C(=O)/C(=C2/C=Cc3cc(C)ccc3N2CC)N(C)C1=S,23%
9,O=C(O)c1c2c(nc3ccccc13)/C(=C/c1ccc(O)cc1)CCC2,19.3%
10,CN(C)c1ccc(NC2=C(Cl)C(=O)c3ccccc3C2=O)cc1,22%
11,Cc1ccc(/C(N)=N/OC(=O)N2c3ccccc3Sc3ccccc32)cc1,23.7%
12,Oc1ccc(Nc2ncnc3ccccc23)cc1,20.3%
13,CN1/C(=C\C=N\NC(=O)c2ccc(O)cc2)C(C)(C)c2ccccc21,22.5%
14,O=C(Cn1c(C(=O)NCC2CCCO2)cc2sccc21)c1ccccc1 (stereo not given),18.4%
15,Cc1ccc(NC(=O)CCNCc2ccco2)cc1S(=O)(=O)N(C)C,33.8%
16,CC(NCc1ccc(S(N)(=O)=O)cc1)C(=O)N1c2ccccc2CC1C (stereo not given),13.9%
17,O=C(C1=C(O)C(=O)N(c2nc3ccc(Cl)cc3s2)C1c1ccco1)c1ccco1 (stereo not given),28.7%
18,C/C(=N\NC(=O)c1ccccc1F)c1ccc2c(c1)Nc1ccccc1S2,20.8%
19,COc1cc(/C=C2\C(=O)N(C)C(=S)N2C)ccc1O,9.53%
20,COc1ccc(NC(=O)c2ccc(NC(=O)CN3CCN(c4ccc(O)cc4)CC3)cc2)cc1,18.8%
